SMILES strings stand for the structures. Records with an inconclusive call do not appear. Entries that show only a call come without a potency. Active and inactive are the calls of the source. Calls come from the whole dose curve; as a rule, active = well fitted inhibition curve with a large enough effect; inconclusive = small, poorly fitted or top-dose-only effect; inactive = flat fitted curve, though single readings scatter.
Potency is the fitted concentration of half-maximal effect.

This assay deals with CP215. Description: qHTS profiling for inhibitors of Plasmodium falciparum proliferation (AID 504749). Note: nearly all actives have a fitted effect of over 60% in size. To be noted: P. falciparum in erythrocytes, SYBR Green DNA, 72 h; series mostly up to 28.7 µM. In outline:
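Parasite proliferation within erythrocytes, 72 h exposure. Endpoint: SYBR Green I fluorescence after overnight lysis at room temperature. Controls: 0.29 uM artemisinin, DMSO.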
For the compound `CCCN(CCc1cccs1)[C@H]1CCc2c(O)cccc2C1`, the Potency was 15.1 µM (active). The same measure for `CC(C)(Cc1c[nH]c2ccccc12)NCC(O)COc1ccccc1C#N` (configuration not stated): “inactive”; for `CC1=C(C(=O)O)N2C(=O)[C@@H](NC(=O)[C@H](N)c3ccccc3)[C@H]2SC1`: “inactive”. The same measure for `COc1cc(N)c(Cl)cc1C(=O)NC1CCN(Cc2ccccc2)CC1`: “inactive”; for `Cc1cc(CC(=O)O)c(C)n1-c1ccc(Cl)cc1`: “inactive”. As for `CN(C)CCOC(c1ccc(Cl)cc1)c1ccccn1` (configuration not stated), the Potency result was “inactive”. The same measure for `O=C(NC1CCN(CCc2c[nH]c3ccccc23)CC1)c1ccccc1`: “inactive”; for `CC(C)(C)CC(C)(C)c1ccc(O)c(-n2nc3ccccc3n2)c1`: “inactive”. The same measure for `O=[N+]([O-])c1cccc(S(=O)(=O)NCCNS(=O)(=O)c2cccc([N+](=O)[O-])c2)c1`: “inactive”.

With `C[N+]1(C)CCC(=C(c2ccccc2)c2ccccc2)CC1`, the Potency entry is “inactive”. With `CC[N+](C)(CC)CCOC(=O)C(O)(c1ccccc1)C1CCCCC1` (configuration not stated), the Potency result was “inactive”. The same measure for `Oc1c(Cl)cc(Cl)c(Cl)c1Cc1c(O)c(Cl)cc(Cl)c1Cl`: 7.57 µM (active). The same measure for `CCNC(=O)/C=C/c1cccc(Br)c1`: “inactive”. On to `CCCCCCCCCCCCOCCOCCOCCOCCOCCOCCOCCOCCOCCO`, for which the Potency result is “inactive”. The same measure for `Cn1c(=O)c2[nH]c(Br)nc2n(C)c1=O`: “inactive”.

With `Cc1ccc2c(Br)cc(Br)c(O)c2n1`, the Potency was 9.53 µM (active).

With `CN1CCC[C@@H]1CCO[C@](C)(c1ccccc1)c1ccc(Cl)cc1`, the Potency result was “inactive”.

The record behind these values is PubChem BioAssay (NCATS).
